From PubChem BioAssay
Activity calls are given as the source filed them.

Key:
[1] = A549 cell viability effects, profiling panel, calcein-AM fluorescence, 48 h, basal (AID 1162); details: higher = more signal
[2] = adipocyte viability effects, profiling panel, cell-based, 3T3-L1 adipocytes, calcein-AM fluorescence, 48 h, basal (AID 1163); details: 3T3-L1 adipocytes viability, higher = more signal
[3] = HepG2 cell viability effects, profiling panel, calcein-AM fluorescence, 48 h, basal (AID 1164); details: higher = more signal
[4] = MM1S cell viability effects, profiling panel, calcein-AM fluorescence, 48 h, basal (AID 1165); details: higher = more signal;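 further: viability of MM1S multiple myeloma cells under basal unstimulated conditions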
[5] = basal RPMI8226 viability, no added stimulus, profiling panel, cell-based, calcein-AM fluorescence, 48 h, PK04 Diversity Set (AID 1166); details: RPMI8226 myeloma viability, higher = more signal;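 further: cells grown under basal conditions without added stimulus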
[6] = basal HepG2 mitochondrial membrane potential changes, profiling panel, cell-based, JC-1 fluorescence, 24 h, 100 nL compound (AID 1167); details: higher = more signal
[7] = basal 3T3-L1 adipocyte mitochondrial potential changes, profiling panel, cell-based, JC-1 fluorescence, 3T3-L1 adipocytes, 24 h, 100 nL compound (AID 1168); details: JC-1 mitochondrial fluorescence, higher = more signal, called active from +8 up or from −8 down
[8] = basal RPMI8226 mitochondrial membrane potential changes, profiling panel, cell-based, JC-1 fluorescence, 24 h, 100 nL compound (AID 1169); details: RPMI8226 myeloma, JC-1 mitochondrial potential fluorescence, higher = more signal
[9] = basal MM1S mitochondrial membrane potential changes, profiling panel, cell-based, JC-1 fluorescence, 24 h, 100 nL compound (AID 1170); details: higher = more signal
[10] = A549 lung cancer cell viability effects, profiling panel, resazurin fluorescence, 24 h, PK04 Diversity Set (AID 1171); details: higher = more signal, called active from +8 up or from −8 down
Further: test concentration not given here.

| SMILES | z-score [1] | z-score [2] | z-score [3] | z-score [4] | z-score [5] | z-score [6] | z-score [7] | z-score [8] | z-score [9] | z-score [10] |
| --- | --- | --- | --- | --- | --- | --- | --- | --- | --- | --- |
| COc1ccccc1CN1C(=O)c2ccccc2[C@@]2(Cc3ccccc3N(C(C)C)C2=O)[C@@H]1c1ccc(CO)cc1 | 0.212 | 0.423 | 1.29 | -0.19 | 0.931 | 0.881 | 0.576 (inactive) | 0.563 | 0.374 | -1.64 (inactive) |
| CO[C@@H]1COC(=O)CC=C[C@@H](C)COC(=O)[C@H](COCc2ccccc2)NC(=O)CC=C[C@H]1C | 0.248 | 0.268 | 0.351 | -0.987 | -0.382 | 0.575 | -0.407 (inactive) | -0.873 | 1.61 | -0.653 (inactive) |
| CC1CC/C=C\[C@H]2OC34C=CCN(Cn5nnc6ccccc65)C(=O)[C@H]3N(CCO)C(=O)[C@@H]4C2C(=O)O1 (stereo not given in full) | -0.338 | 1.11 | -0.447 | 0.0362 | 0.134 | -0.153 | -0.798 (inactive) | 0.691 | 0.206 | 0.676 (inactive) |
| COc1ccc([Si](C)(C)[C@H]2[C@H](CCO)O[C@@]3(C(=O)N(Cc4cccc(NC(=O)[C@H](C)O)c4)c4ccccc43)[C@@H]2C)cc1 | -2.82 | -0.401 | -4.52 | -2.63 | -4.36 | -2.89 | 1.46 (inactive) | -1.02 | -2.35 | -4.28 (inactive) |
| CCCCCN1CC=CC23O[C@@H]4C=CCOC(=O)[C@@H]4[C@H]2C(=O)N(C(CO)C(C)C)[C@@H]3C1=O (stereo not given in full) | -0.0343 | -0.372 | -0.0721 | 0.949 | 0.12 | -0.794 | 0.196 (inactive) | -0.0576 | 0.782 | 0.0963 (inactive) |
| CC(C)(C)OC(=O)CC[C@]1(C(N)=O)COC(c2ccc(OCCCO)cc2)=N1 | 0.371 | 0.0132 | 0.0668 | 0.909 | -0.881 | -0.143 | -0.0265 (inactive) | 0.484 | -0.284 | -1.05 (inactive) |
| CCOC(=O)[C@H](Cc1ccccc1)NC(=O)CCC1CC(OC(=O)NCc2ccc3c(c2)OCO3)CC2(CCCC(COC(=O)NCc3ccccc3)O2)O1 (stereo not given in full) | -0.195 | -0.64 | 0.607 | 0.84 | 0.709 | 2.27 | 0.392 (inactive) | 0.0886 | -0.997 | 0.98 (inactive) |
| CC(=O)OC[C@H]1O[C@@H](ON=C[C@@H](C)[C@H](OCc2ccccc2)C(C)C)[C@H](OC(C)=O)[C@@H](OC(C)=O)[C@@H]1OC(C)=O | 0.605 | -0.466 | 0.471 | 0.614 | 0.048 | -0.148 | 0.0097 (inactive) | 0.386 | -0.863 | -1.23 (inactive) |
| C=C(/C(=C/C[C@@H](OC(=O)c1ccncc1)c1ccc(OCCO)cc1)c1cnc2ccccc2c1)C(C)C | 0.476 | 0.443 | -0.477 | -1.78 | 0.448 | 2.2 | -0.883 (inactive) | -0.736 | -0.48 | -0.464 (inactive) |
| C[C@H]1Cc2c(-c3ccccc3)nc3c(c2CO1)CN(CCOc1ccccc1)CC3 | 2.68 | 0.173 | 1.27 | 0.785 | 0.11 | 0.932 | 0.281 (inactive) | -0.324 | -0.439 | -0.31 (inactive) |
| C/C=C\[C@@H](NCc1ccccc1Br)[C@@H](O)Cc1ccccc1 | -1.17 | 1.43 | -1.44 | -1.53 | -3.29 | -1.34 | 0.0182 (inactive) | -0.926 | -0.0951 | -0.29 (inactive) |
| C#C[C@@H](CC)O[Si](C#Cc1ccc(Oc2ccccc2)cc1)(C(C)C)C(C)C | -2.96 | -1.01 | -2.63 | -2.97 | -4.2 | -2.29 | -0.068 (inactive) | -0.291 | -1.11 | -0.936 (inactive) |
| CC(C)=NOCc1cccc(-c2cc(-c3ccccc3)no2)c1 | -0.398 | 0.0768 | 0.0628 | -1.06 | -0.375 | -0.499 | -0.302 (inactive) | -0.112 | 0.354 | -0.798 (inactive) |
| CCCNC(=O)[C@@H]1c2ccccc2C(=O)N(c2ccc(C)cn2)[C@H]1c1ccc(CO)cc1 | -0.293 | -0.857 | -0.108 | -0.336 | -0.0505 | -0.833 | 0.123 (inactive) | 0.657 | -0.351 | 0.418 (inactive) |
| COCCOC(=O)N1C(=O)[C@@]2(c3cc(C#Cc4ccc(OC)cc4)ccc31)[C@H](C(=O)N1CCN(c3ncccn3)CC1)[C@H]1C(=O)O[C@H](c3ccccc3)[C@H](c3ccccc3)N1[C@@H]2c1ccc(OCCO)cc1 | -0.758 | 0.717 | 0.0264 | -1.01 | 0.581 | 0.331 | 3.91 (inactive) | -0.453 | -0.885 | -0.212 (inactive) |
| O=C1CCCC=C1C(O)CCOCc1ccccc1 (stereo not given) | -0.43 | 0.0411 | -0.457 | -1.42 | 0.452 | -0.667 | 0.0503 (inactive) | 0.215 | 0.527 | -0.323 (inactive) |
| O[C@@H](Cc1ccccc1)[C@H]1C2C=CCCC(c3ccccc3)=C2CN1Cc1cccc(Cl)c1 (stereo not given in full) | 1.89 | 0.101 | 0.662 | -3.27 | -3.43 | 0.514 | -0.366 (inactive) | -1.09 | -0.823 | 0.75 (inactive) |
| CCc1cc2c(nc1CC)CCN(CCC(C)=NOC(C)CN1CCCc3nc(C)c(C)cc31)C2 (stereo not given) | 0.566 | -0.326 | 0.595 | -2.4 | -0.305 | 1.31 | -0.415 (inactive) | -0.668 | -0.342 | 0.103 (inactive) |
| CCOC(=O)CCN1C(=O)[C@H]2[C@H]3[C@H](O)C=CC(=O)[C@@H]3CC[C@H]2C1=O | 0.0872 | 0.0636 | 0.338 | -0.921 | 0.586 | 0.0469 | 0.53 (inactive) | 0.203 | 0.176 | 0.289 (inactive) |
| CC(C)(C)OC(=O)CC[C@]1(C(=O)NCc2ccccc2)N=C(c2ccc(OCCCO)cc2)O[C@H]1c1ccccc1 | -1.02 | 0.587 | -0.329 | -1.99 | -1.14 | 0.956 | -1.1 (inactive) | -0.762 | -0.531 | 0.198 (inactive) |
| CCOC(=O)CCN1C(=O)[C@H]2[C@H]3[C@H](O)[C@H](O)CC(=NNC(=O)OCc4ccc(OC)cc4)[C@@H]3CC[C@H]2C1=O | -0.212 | -0.426 | -0.367 | 0.717 | 0.0819 | -0.547 | -0.0296 (inactive) | -0.91 | -1.1 | -0.807 (inactive) |
| CC(CCC(=O)OC[C@H]1O[C@H](C#Cc2ccccc2)C=C[C@@H]1Oc1ccc(C)cc1)=NOC[C@@H](O)COCc1ccco1 | 0.303 | -0.135 | -0.45 | -2.4 | -2.27 | -1.54 | 0.324 (inactive) | -0.31 | -1.31 | -0.0838 (inactive) |
| COC(=O)[C@H](C)NC(=O)CCC1CC(OC(=O)NCCc2ccc(F)cc2)CC2(CCCC(COC(=O)NCC(c3ccccc3)c3ccccc3)O2)O1 (stereo not given in full) | -0.0262 | -1 | -0.972 | -3.44 | -3.43 | -0.727 | 1.18 (inactive) | -0.379 | -1.37 | 3.22 (inactive) |
